Test results taken from PubChem BioAssay (NCI).
The panel holds about 83,000 compounds, 20% with a hit somewhere; the sample as a whole holds those more often.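 In brief: 96-well plates, 48 h treatment, single concentration, percent growth endpoint.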 The source made the active and inactive calls. Rule for the calls: active = growth percent below 10; inactive = the rest.

Legend:
Test in all cases: NCI-60 one-dose screen, 48 h (100 = growth as untreated, 0 = no growth, -100 = all killed)
SR leukemia = settings: 10 µM unless noted
RPMI-8226 leukemia = settings: 10 µM unless noted
OVCAR-8 ovarian = settings: 10 µM unless noted
OVCAR-5 ovarian = settings: 10 µM unless noted
OVCAR-4 ovarian = settings: 10 µM
IGROV1 ovarian = settings: 10 µM unless noted
OVCAR-3 ovarian = settings: 10 µM unless noted
HS 578T breast = settings: 10 µM unless noted
NCI/ADR-RES ovarian = settings: 10 µM unless noted
T-47D breast = settings: 10 µM unless noted
BT-549 breast = settings: 10 µM unless noted
MDA-MB-435 melanoma = settings: 10 µM unless noted
SW-620 colon = settings: 10 µM unless noted
MCF7 breast = settings: 10 µM unless noted
HCT-116 colon = settings: 10 µM unless noted
HCC-2998 colon = settings: 10 µM unless noted
KM12 colon = settings: 10 µM unless noted

Measured: growth

C[C@@H]1C[C@H]2C(=O)O[C@@H](C)[C@H](NC(=O)[C@H](Cc3cc(F)cc(F)c3)NC(=O)Nc3ccc(Cl)cc3F)C(=O)N3C[C@H](O)C[C@H]3C(=O)N3CCN(C)C[C@H]3C(=O)N[C@@H](C)C(=O)N2C1
active: HCT-116 colon 8.85%
inactive: SR leukemia 40.3% | RPMI-8226 leukemia 20.4% | OVCAR-8 ovarian 39.1% | OVCAR-5 ovarian 41.9% | OVCAR-4 ovarian 16.4% | IGROV1 ovarian 51.3% | OVCAR-3 ovarian 20.4% | HS 578T breast 37.9% | NCI/ADR-RES ovarian 105% | T-47D breast 19.2% | BT-549 breast 14.9% | MDA-MB-435 melanoma 22.3% | SW-620 colon 42% | MCF7 breast 23% | HCC-2998 colon 32.8% | KM12 colon 41.2%

COc1ncc(-c2ccc3nccc(C#CCCCCC(=O)NO)c3c2)cc1NS(=O)(=O)c1ccc(F)cc1F
inactive: OVCAR-4 ovarian 24.9% | NCI/ADR-RES ovarian 55.3%
active: SR leukemia -24.5% | RPMI-8226 leukemia -25.1% | OVCAR-8 ovarian -12.8% | OVCAR-5 ovarian 4.43% | IGROV1 ovarian -21.6% | OVCAR-3 ovarian -31.6% | HS 578T breast -23.8% | T-47D breast -22.6% | BT-549 breast -13.2% | MDA-MB-435 melanoma -7.72% | SW-620 colon -30.9% | MCF7 breast 2.33% | HCT-116 colon -50.3% | HCC-2998 colon 7.27% | KM12 colon 9.84%

CC(=O)Nc1ccc2nc3ccc(NC(C)=O)cc3[n+](-c3ccccc3)c2c1
inactive: SR leukemia 83.7% | RPMI-8226 leukemia 62.1% | OVCAR-8 ovarian 93.5% | OVCAR-5 ovarian 113% | OVCAR-4 ovarian 86% | IGROV1 ovarian 92.8% | OVCAR-3 ovarian 49.2% | HS 578T breast 263% | NCI/ADR-RES ovarian 107% | T-47D breast 93.4% | BT-549 breast 101% | MDA-MB-435 melanoma 123% | SW-620 colon 116% | MCF7 breast 73.1% | HCT-116 colon 95.6% | HCC-2998 colon 108% | KM12 colon 116%

CCc1ccc(C2=C/C(=C/c3ccccc3)C(=O)N2CCc2ccc(S(N)(=O)=O)cc2)cc1
inactive: SR leukemia 96.9% | RPMI-8226 leukemia 110% | OVCAR-8 ovarian 100% | OVCAR-5 ovarian 109% | OVCAR-4 ovarian 103% | IGROV1 ovarian 91.4% | OVCAR-3 ovarian 109% | HS 578T breast 97.5% | NCI/ADR-RES ovarian 104% | T-47D breast 97.8% | BT-549 breast 100% | MDA-MB-435 melanoma 110% | SW-620 colon 106% | MCF7 breast 96.3% | HCT-116 colon 103% | HCC-2998 colon 109% | KM12 colon 104%

Cc1ccc(-c2cc(-c3ccc(C)cc3)nc(NCCNc3ccnc4cc(Cl)ccc34)n2)cc1
active: SR leukemia 2.87% | RPMI-8226 leukemia -22% | OVCAR-8 ovarian -53.4% | OVCAR-5 ovarian -34.9% | OVCAR-4 ovarian -31.4% | IGROV1 ovarian -66.2% | OVCAR-3 ovarian -80.3% | HS 578T breast -46.7% | NCI/ADR-RES ovarian -63.1% | T-47D breast -69.2% | MDA-MB-435 melanoma -76.4% | SW-620 colon -64.9% | MCF7 breast -77.3% | HCT-116 colon -84.5% | HCC-2998 colon -80.2% | KM12 colon -73%
inactive: BT-549 breast 57.7%

Cn1cc(-c2noc(C(=O)c3cn(C)c4ncc(Br)cc34)n2)c2ccccc21
inactive: SR leukemia 95.6% | RPMI-8226 leukemia 84.6% | OVCAR-8 ovarian 101% | OVCAR-5 ovarian 90.2% | OVCAR-4 ovarian 100% | IGROV1 ovarian 87.8% | OVCAR-3 ovarian 106% | HS 578T breast 99.7% | NCI/ADR-RES ovarian 106% | T-47D breast 99.7% | BT-549 breast 98% | MDA-MB-435 melanoma 99.9% | SW-620 colon 96.5% | MCF7 breast 90.5% | HCT-116 colon 99.6% | HCC-2998 colon 108% | KM12 colon 96.7%

COc1cc(NCc2cn(-c3ccc(C(=O)O)cc3)nc2-c2ccc(C(=O)O)cc2)cc(OC)c1OC
inactive: SR leukemia 114% | RPMI-8226 leukemia 93.2% | OVCAR-8 ovarian 101% | OVCAR-5 ovarian 94.8% | OVCAR-4 ovarian 94.4% | IGROV1 ovarian 97.1% | OVCAR-3 ovarian 106% | HS 578T breast 95.6% | NCI/ADR-RES ovarian 107% | T-47D breast 93.7% | BT-549 breast 96.2% | MDA-MB-435 melanoma 102% | SW-620 colon 92% | MCF7 breast 93.3% | HCT-116 colon 97.5% | HCC-2998 colon 104% | KM12 colon 100%

O=C1CC(c2ccc3c(c2)OCO3)Nc2ccccc21 (centres undefined)
active: OVCAR-3 ovarian -19.5% | NCI/ADR-RES ovarian 1.78% | MDA-MB-435 melanoma -22.6%
inactive: SR leukemia 19% | RPMI-8226 leukemia 15.4% | OVCAR-8 ovarian 22.3% | OVCAR-5 ovarian 54.3% | OVCAR-4 ovarian 51.7% | IGROV1 ovarian 53.5% | HS 578T breast 20.2% | T-47D breast 27.5% | BT-549 breast 42.2% | SW-620 colon 19.2% | MCF7 breast 15.9% | HCT-116 colon 17% | HCC-2998 colon 35.3% | KM12 colon 17.1%

C#C[C@]1(O)CC[C@H]2[C@@H]3CC=C4c5nc(Nc6ccccn6)sc5CC[C@]4(C)[C@H]3CC[C@@]21C
active: SR leukemia 8.66% | RPMI-8226 leukemia -45.6% | HS 578T breast -16.8% | BT-549 breast -27.6% | MDA-MB-435 melanoma -32% | SW-620 colon -24.9% | MCF7 breast 7.94% | HCT-116 colon 4.49% | KM12 colon -32.3%
inactive: OVCAR-8 ovarian 27.6% | OVCAR-5 ovarian 30.1% | OVCAR-4 ovarian 16.1% | IGROV1 ovarian 32.7% | OVCAR-3 ovarian 20.8% | NCI/ADR-RES ovarian 22.6% | T-47D breast 10.1% | HCC-2998 colon 34.5%

CC(C)CSc1ncnc2nc[nH]c12
inactive: SR leukemia 119% | RPMI-8226 leukemia 71.4% | OVCAR-8 ovarian 104% | OVCAR-5 ovarian 86.6% | OVCAR-4 ovarian 100% | IGROV1 ovarian 67.1% | OVCAR-3 ovarian 103% | HS 578T breast 116% | NCI/ADR-RES ovarian 100% | T-47D breast 85.7% | BT-549 breast 104% | MDA-MB-435 melanoma 104% | SW-620 colon 104% | MCF7 breast 97.1% | HCT-116 colon 109% | HCC-2998 colon 101% | KM12 colon 106%

COc1ncc(-c2ccc3nccc(C#CCCCCC(=O)O)c3c2)cc1NS(=O)(=O)c1ccc(F)cc1F
active: IGROV1 ovarian -13% | HS 578T breast -10.2% | T-47D breast -18.1% | BT-549 breast 4.54% | MCF7 breast 6.95%
inactive: SR leukemia 63.8% | RPMI-8226 leukemia 47.4% | OVCAR-8 ovarian 35.4% | OVCAR-5 ovarian 22.7% | OVCAR-4 ovarian 50.3% | OVCAR-3 ovarian 19.8% | NCI/ADR-RES ovarian 56% | MDA-MB-435 melanoma 29.5% | SW-620 colon 50.7% | HCT-116 colon 41.1% | HCC-2998 colon 29.4% | KM12 colon 41.6%

O=C(NNc1ccc(-c2ccccc2)nn1)c1ccc(F)cc1
inactive: SR leukemia 92% | RPMI-8226 leukemia 99.7% | OVCAR-8 ovarian 98.6% | OVCAR-5 ovarian 94.2% | OVCAR-4 ovarian 94.8% | IGROV1 ovarian 97% | OVCAR-3 ovarian 103% | HS 578T breast 101% | NCI/ADR-RES ovarian 93.3% | T-47D breast 88.7% | BT-549 breast 95.1% | MDA-MB-435 melanoma 100% | SW-620 colon 100% | MCF7 breast 91% | HCT-116 colon 103% | HCC-2998 colon 102% | KM12 colon 102%

CC(C)(C)OC(=O)N1C=C/C(=C\Cn2cc(-c3ccccc3)nn2)CC1
inactive: SR leukemia 57.9% | RPMI-8226 leukemia 62.9% | OVCAR-8 ovarian 74.9% | OVCAR-5 ovarian 104% | OVCAR-4 ovarian 18% | IGROV1 ovarian 82.7% | OVCAR-3 ovarian 86.6% | HS 578T breast 84.1% | NCI/ADR-RES ovarian 76.9% | T-47D breast 41.1% | BT-549 breast 58.1% | MDA-MB-435 melanoma 85.2% | SW-620 colon 93.8% | MCF7 breast 65.5% | HCT-116 colon 74.1% | HCC-2998 colon 88.4% | KM12 colon 88.9%

CCN1CCN(CC(=O)Nc2nc3ccc(NCc4ccc(Cl)cc4)cc3s2)CC1
active: MDA-MB-435 melanoma -10.6%
inactive: SR leukemia 15.8% | RPMI-8226 leukemia 39.6% | OVCAR-8 ovarian 78% | OVCAR-5 ovarian 74.6% | OVCAR-4 ovarian 80.4% | IGROV1 ovarian 70.9% | OVCAR-3 ovarian 62.1% | HS 578T breast 70.5% | NCI/ADR-RES ovarian 82.6% | T-47D breast 50.6% | BT-549 breast 76.4% | SW-620 colon 22% | MCF7 breast 33.6% | HCT-116 colon 12.6% | HCC-2998 colon 82.1% | KM12 colon 59.9%

CCOC(=O)c1nn(C2CCCCO2)c2ccc(NC(=O)CN3CCOCC3)cc12 (centres undefined)
inactive: SR leukemia 112% | RPMI-8226 leukemia 109% | OVCAR-8 ovarian 99.6% | OVCAR-5 ovarian 102% | OVCAR-4 ovarian 102% | IGROV1 ovarian 102% | OVCAR-3 ovarian 107% | HS 578T breast 99.3% | NCI/ADR-RES ovarian 104% | T-47D breast 98.9% | BT-549 breast 101% | MDA-MB-435 melanoma 106% | SW-620 colon 104% | MCF7 breast 97.3% | HCT-116 colon 90.5% | HCC-2998 colon 109% | KM12 colon 105%

Cc1ccc(NC(=O)N[C@@H](Cc2cc(F)cc(F)c2)C(=O)N[C@@H]2C(=O)N3CCC[C@H]3C(=O)N3CCCC[C@H]3C(=O)N[C@@H](C)C(=O)N3C[C@H](C)C[C@H]3C(=O)O[C@H]2C)cc1
inactive: SR leukemia 31.3% | RPMI-8226 leukemia 20.1% | OVCAR-8 ovarian 18.5% | OVCAR-5 ovarian 34.6% | OVCAR-4 ovarian 11.3% | IGROV1 ovarian 45.9% | OVCAR-3 ovarian 19.8% | HS 578T breast 35.6% | NCI/ADR-RES ovarian 34.4% | T-47D breast 19.7% | BT-549 breast 19.6% | MDA-MB-435 melanoma 18.5% | SW-620 colon 35.6% | MCF7 breast 23.1% | HCT-116 colon 11.2% | HCC-2998 colon 24.6% | KM12 colon 37.8%

O=C(Nc1ccc(CN2CCOCC2)c(C(F)(F)F)c1)c1nc2ccc3[nH]ncc3c2c2c1CCCC2
inactive: SR leukemia 95.8% | RPMI-8226 leukemia 83.3% | OVCAR-8 ovarian 93.5% | OVCAR-5 ovarian 104% | OVCAR-4 ovarian 91% | IGROV1 ovarian 95.8% | OVCAR-3 ovarian 102% | HS 578T breast 95.7% | NCI/ADR-RES ovarian 96.3% | T-47D breast 62.6% | BT-549 breast 136% | MDA-MB-435 melanoma 96.6% | SW-620 colon 99.4% | MCF7 breast 83.1% | HCT-116 colon 79.4% | HCC-2998 colon 116% | KM12 colon 83.9%
